The text below walks through data of PubChem BioAssay.

The nature of test [1]: optical density shifts of acrAB sulA E. coli – strain DRC41, OD650, 48 h, E. coli filamentation inducer project, primary screen (AID 1152).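 Also: E. coli MC1000 strain DRC41 lacking acrAB efflux pump and sulA.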 The following applies: higher = more signal, called active from +8 up or from −8 down.
Test [2] in a line: probe aLefty1 binding on compound microarray – biochemical, small-molecule microarray, 635/667 nm fluorescence, primary screen (AID 1153).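 Also: score merges spot fluorescence with signal-to-noise ratio from the scanned slide images.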 The note with it: higher = more signal.
Test [3] is described as follows: plasmodial surface anion channel blockers, osmotic lysis – cell-based, P. falciparum Indochina, OD700, 1 h, primary screen (AID 1154). The following applies: P. falciparum Indochina infected RBC osmotic lysis, higher = more signal, called active from +8 up or from −8 down.
Test [4] can be described thus: plasmodial surface anion channel blockers, osmotic lysis – cell-based, P. falciparum Indochina, OD700, 2 h, primary screen (AID 1155).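 Also: lysis reports solute entry through the parasite surface anion channel PSAC.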 The following applies: P. falciparum Indochina infected erythrocytes, higher = more signal, called active from +8 up or from −8 down.
Test [5] is described as follows: changes in parasitized red cell lysis, either direction – P. falciparum Indochina, OD700, 3 h, PSAC antagonist project, primary screen (AID 1156). The following applies: P. falciparum-infected erythrocytes, osmotic lysis, higher = more signal, called active from +8 up or from −8 down.
A short description of test [6]: plasmodial surface anion channel blockers, osmotic lysis – cell-based, P. falciparum Indochina, OD700, 18 h, primary screen (AID 1157). The note with it: P. falciparum Indochina infected erythrocytes, osmotic lysis OD700, 18 h; higher = more signal, called active from +8 up or from −8 down.
Test [7] can be described thus: S6 kinase pathway phospho-S6 level changes – cell-based, A549, cytoblot, luminescence, serum-stimulated, primary screen (AID 1158).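 Also: serum-stimulated A549 lung adenocarcinoma cells; signal is phosphorylated S6 detected by cytoblot immunostaining with HRP secondary.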 The note with it: 5 h, higher = more signal.
The target of test [8] is NADPH oxidase 2 (Homo sapiens) (UniProt P04839). The test can be described thus: compounds shifting NOX2 Amplex Red fluorescence – cell-based, HEK293-NOX2, PMA-stimulated, NOX inhibitor project, primary screen (AID 1159). Also: test concentration not given here. The note with it: 45 min, higher = more signal, called active from +8 up or from −8 down.
NADPH oxidase 2 (Homo sapiens), sequence (P04839 whole entry, looked up): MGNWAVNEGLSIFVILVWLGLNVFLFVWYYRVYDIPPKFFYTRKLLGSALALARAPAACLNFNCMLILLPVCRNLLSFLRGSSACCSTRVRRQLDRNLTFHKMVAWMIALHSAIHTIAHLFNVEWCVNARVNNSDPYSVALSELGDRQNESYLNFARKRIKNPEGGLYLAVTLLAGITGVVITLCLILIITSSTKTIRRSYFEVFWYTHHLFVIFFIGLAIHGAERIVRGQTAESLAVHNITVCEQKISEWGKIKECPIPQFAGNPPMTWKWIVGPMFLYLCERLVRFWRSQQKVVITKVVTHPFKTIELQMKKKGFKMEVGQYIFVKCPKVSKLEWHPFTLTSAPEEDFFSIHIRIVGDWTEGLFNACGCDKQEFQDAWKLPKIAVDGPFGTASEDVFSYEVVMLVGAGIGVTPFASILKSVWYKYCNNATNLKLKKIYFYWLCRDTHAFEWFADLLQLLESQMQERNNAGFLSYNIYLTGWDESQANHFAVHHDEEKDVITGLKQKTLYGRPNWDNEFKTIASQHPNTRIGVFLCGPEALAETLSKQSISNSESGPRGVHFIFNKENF
For test [9], the target named is NADPH oxidase 4 (Homo sapiens) (UniProt Q9NPH5). The test can be described thus: compounds shifting NOX4 Amplex Red fluorescence – cell-based, HEK293-NOX4, tetracycline-induced, NOX inhibitor project, primary screen (AID 1160). The note with it: HEK293-NOX4, Amplex Red H2O2 fluorescence, 45 min; higher = more signal, called active from +8 up or from −8 down.
NADPH oxidase 4 (Homo sapiens), sequence (Q9NPH5 whole entry, looked up): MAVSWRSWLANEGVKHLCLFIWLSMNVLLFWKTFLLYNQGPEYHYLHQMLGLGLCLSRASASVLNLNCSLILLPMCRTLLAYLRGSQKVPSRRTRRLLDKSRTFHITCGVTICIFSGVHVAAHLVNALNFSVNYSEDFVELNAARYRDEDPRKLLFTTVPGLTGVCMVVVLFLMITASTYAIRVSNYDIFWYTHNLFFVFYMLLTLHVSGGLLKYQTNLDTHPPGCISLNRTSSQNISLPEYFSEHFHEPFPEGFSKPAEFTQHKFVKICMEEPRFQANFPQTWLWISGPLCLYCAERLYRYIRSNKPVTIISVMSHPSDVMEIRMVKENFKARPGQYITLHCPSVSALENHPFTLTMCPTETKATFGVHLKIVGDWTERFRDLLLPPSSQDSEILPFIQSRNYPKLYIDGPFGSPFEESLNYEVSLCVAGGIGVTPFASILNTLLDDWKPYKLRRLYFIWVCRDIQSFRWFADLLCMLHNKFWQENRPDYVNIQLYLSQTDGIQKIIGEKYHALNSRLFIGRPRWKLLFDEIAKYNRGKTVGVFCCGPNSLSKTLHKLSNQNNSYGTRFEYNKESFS
Test [10] has as its target NADPH oxidase 5 (Homo sapiens) (UniProt Q96PH1). Nature of the test: compounds shifting NOX5 Amplex Red fluorescence – cell-based, HEK293-NOX5, NOX inhibitor project, primary screen (AID 1161). The note with it: HEK293-NOX5, ionomycin, 45 min, higher = more signal.
A short description of test [11]: compound effects on lung adenocarcinoma cell viability – A549, calcein-AM fluorescence, 48 h, basal, profiling panel (AID 1162). Also: test concentration not given here. The note with it: higher = more signal.
Test [12] is described as follows: compound effects on differentiated 3T3-L1 adipocyte viability – cell-based, 3T3-L1 adipocytes, calcein-AM fluorescence, 48 h, basal, profiling panel (AID 1163). Also: test concentration not given here. The note with it: 3T3-L1 adipocytes viability, higher = more signal.
A short description of test [13]: compound effects on hepatocellular carcinoma cell viability – HepG2, calcein-AM fluorescence, 48 h, basal, profiling panel (AID 1164). Also: test concentration not given here. The following applies: higher = more signal.
The nature of test [14]: compound effects on multiple myeloma cell viability – MM1S, calcein-AM fluorescence, 48 h, basal, profiling panel (AID 1165).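 Also: viability of MM1S multiple myeloma cells under basal unstimulated conditions; test concentration not given here.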 The following applies: higher = more signal.
Test [15] in a line: calcein-AM signal in unstimulated myeloma cells – cell-based, calcein-AM fluorescence, 48 h, PK04 Diversity Set, profiling panel (AID 1166).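 Also: cells grown under basal conditions without added stimulus; test concentration not given here.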 The following applies: RPMI8226 myeloma viability, higher = more signal.
Test [16] in a line: JC-1 mitochondrial signal, unstimulated HepG2 cells – cell-based, JC-1 fluorescence, 24 h, 100 nL compound, profiling panel (AID 1167). Also: test concentration not given here. The following applies: HepG2 mitochondrial potential, higher = more signal.
Test [17] is described as follows: JC-1 mitochondrial signal, unstimulated adipocytes – cell-based, JC-1 fluorescence, 3T3-L1 adipocytes, 24 h, 100 nL compound, profiling panel (AID 1168). Also: test concentration not given here. The note with it: JC-1 mitochondrial fluorescence, higher = more signal, called active from +8 up or from −8 down.
Test [18] can be described thus: JC-1 mitochondrial signal, unstimulated myeloma cells – cell-based, JC-1 fluorescence, RPMI8226, 24 h, 100 nL compound, profiling panel (AID 1169). Also: test concentration not given here. The note with it: JC-1 mitochondrial potential fluorescence, higher = more signal.
The nature of test [19]: JC-1 mitochondrial signal, unstimulated MM1S myeloma – cell-based, JC-1 fluorescence, 24 h, 100 nL compound, profiling panel (AID 1170). Also: test concentration not given here. The note with it: MM1S mitochondrial potential, higher = more signal.
The nature of test [20]: resazurin metabolic signal in A549 cells – cell-based, resazurin fluorescence, 24 h, PK04 Diversity Set, profiling panel (AID 1171). Also: test concentration not given here. The following applies: A549 viability, higher = more signal, called active from +8 up or from −8 down. In general terms: Resazurin is reduced to fluorescent resorufin, in cell work by metabolically active cells.

Active and inactive are the calls of the source.

NADPH oxidase 5 (Homo sapiens), sequence (Q96PH1 whole entry, looked up): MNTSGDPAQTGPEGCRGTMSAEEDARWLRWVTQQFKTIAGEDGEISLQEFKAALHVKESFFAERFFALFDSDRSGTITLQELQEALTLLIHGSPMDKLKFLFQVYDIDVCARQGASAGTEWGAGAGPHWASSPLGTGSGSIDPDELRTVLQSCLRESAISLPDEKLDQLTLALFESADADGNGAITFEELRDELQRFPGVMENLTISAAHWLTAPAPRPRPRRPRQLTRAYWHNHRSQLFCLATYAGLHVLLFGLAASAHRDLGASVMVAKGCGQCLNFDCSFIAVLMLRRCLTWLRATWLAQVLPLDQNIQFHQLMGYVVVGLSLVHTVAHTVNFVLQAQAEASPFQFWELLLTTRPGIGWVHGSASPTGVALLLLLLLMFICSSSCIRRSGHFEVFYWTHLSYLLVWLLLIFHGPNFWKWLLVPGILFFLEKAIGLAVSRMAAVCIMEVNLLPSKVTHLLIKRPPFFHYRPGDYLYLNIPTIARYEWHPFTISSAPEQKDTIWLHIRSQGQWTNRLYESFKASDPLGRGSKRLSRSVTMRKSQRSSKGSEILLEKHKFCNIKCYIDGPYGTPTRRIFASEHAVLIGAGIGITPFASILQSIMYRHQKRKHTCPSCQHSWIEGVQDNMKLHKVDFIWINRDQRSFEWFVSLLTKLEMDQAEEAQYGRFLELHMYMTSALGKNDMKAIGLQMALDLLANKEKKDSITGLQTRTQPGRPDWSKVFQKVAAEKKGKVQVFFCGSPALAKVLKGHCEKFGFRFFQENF

As for `CCCCC(CC)C(O)C1C=CC2C(=O)N(c3ccccc3)C(=O)C2N1Nc1ccccc1F` (stereo not given), the z-score in [1] is 0.351 (inactive); in test [3], 0.741 (inactive); in [4], -0.686 (inactive); in test [5] it was -0.42 (inactive); in [6], -1.57 (inactive); in [7], 0.434. The z-score in [8] is -0.157 (inactive); in test [9], 0.143 (inactive); in test [10], 1.01; in test [11], 0.389; in [12], -0.21; in [13], -0.553. The z-score in test [14] was 0.566; in test [15], 0.203; in test [16] it was -0.639; in test [17], -0.511 (inactive); in [18] it was 0.51; in test [19], -0.775. For the same molecule, in [20], the z-score was 0.653 (inactive). The composite z-score in test [2] is -0.0576.
`CCOC(=O)C[C@H]1[C@H](OC(=O)c2cc3ccccc3oc2=O)[C@@H](NC(=O)c2ccc3ccccc3n2)c2cc(OCCCO)ccc2N1C(=O)Cc1ccc(OC)cc1`: the z-score in test [1] was 0.116 (inactive); in test [3], 8.66 (active); in test [4] it was 1.33 (inactive); in test [5] it was 0.635 (inactive); in [6] it was 0.745 (inactive); in test [7], -0.0026. Further, the z-score in [8] is 1.01 (inactive); in test [9], 1 (inactive); in test [10] it was 1.53; in test [11], 0.308; in test [12] it was 0.499; in test [13], -0.355. For the same molecule, the z-score was 0.765 in test [14]; -0.946 in [15]; 0.492 in test [16]; -0.362 (inactive) in [17]; 0.498 in test [18]; -0.423 in test [19]. Besides, the z-score in test [20] was 0.711 (inactive). Moreover, the composite z-score in test [2] was 0.0774.
As to `CC(C)C(CO)N1C(=O)[C@@H]2C3C(=O)OCCC/C=C\[C@H]3OC23C=CCN(c2ccc4ccccc4c2)C(=O)[C@@H]13` (stereo not given in full), the z-score was -0.546 (inactive) in test [1]; 1.03 (inactive) in [3]; 0.36 (inactive) in [4]; 0.204 (inactive) in test [5]; 0.478 (inactive) in test [6]; -0.428 in [7]. Besides, the z-score was 1.77 (inactive) in test [8]; 0.767 (inactive) in test [9]; 1.69 in test [10]; -0.0401 in [11]; -0.0738 in [12]; -0.131 in test [13]. Moreover, the z-score in test [14] was 0.292; in test [15] it was 0.457; in test [16] it was -0.0404; in test [17], -0.0718 (inactive); in [18], 0.0134; in test [19], -0.332. Further, in [20], the z-score is -0.525 (inactive). For the same molecule, in test [2], the composite z-score was 0.0533.
With `CO[C@H]1O[C@H](CO)[C@@H](OC(=O)Nc2ccc3c(c2)OCO3)[C@H](OC(=O)Nc2ccc3c(c2)OCO3)[C@@H]1OC(=O)Nc1ccc2c(c1)OCO2`, the z-score in test [1] is -0.53 (inactive); in [3], 11 (active); in test [4], 1.62 (inactive); in test [5] it was 1.55 (inactive); in [6], 0.742 (inactive); in test [7], -0.563. For the same molecule, the z-score is -1.32 (inactive) in test [8]; -1.19 (inactive) in test [9]; -1.57 in test [10]; -0.077 in test [11]; 0.0003 in test [12]; -0.797 in [13]. The z-score in test [14] is -1.89; in [15] it was -1.84; in [16], -1.14; in test [17] it was -0.13 (inactive); in test [18] it was -0.538; in [19], -0.357. In addition, the z-score in test [20] is -0.333 (inactive). In addition, the composite z-score in [2] is 0.26.
